High-throughput results (PubChem)
In the library only some 2.8% were active in any assay of this set; here they are far more common.
IP6K1 inh: inhibitors of human IP6K1 | Q92551 | IP6K1 kinase, ADP-Glo luminescence, 2 h; active compounds read low | activity change, % (series mostly up to about 58 µM) | actives 0.81% (n = 140,000) | AID 1645851; in the data active = activity change below about -25%
Target sequence (Q92551 whole entry, looked up): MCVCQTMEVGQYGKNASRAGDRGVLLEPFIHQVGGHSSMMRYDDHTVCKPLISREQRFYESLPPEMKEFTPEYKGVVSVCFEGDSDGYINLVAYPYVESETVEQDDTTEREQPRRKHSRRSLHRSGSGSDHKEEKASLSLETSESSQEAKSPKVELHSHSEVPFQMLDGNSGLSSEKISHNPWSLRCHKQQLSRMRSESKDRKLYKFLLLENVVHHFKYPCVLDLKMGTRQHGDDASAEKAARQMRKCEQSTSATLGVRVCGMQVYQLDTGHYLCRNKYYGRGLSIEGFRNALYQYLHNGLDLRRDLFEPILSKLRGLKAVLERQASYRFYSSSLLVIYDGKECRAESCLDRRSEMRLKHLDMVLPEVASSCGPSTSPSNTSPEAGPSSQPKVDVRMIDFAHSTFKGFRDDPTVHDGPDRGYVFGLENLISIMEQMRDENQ
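ADP-Glo luminescence measures ADP made by human IP6K1 during a 2 h RT reaction with ATP/IP6 (mix at 1.3 mM/130 uM); top library doses 57.5 and 19.1 uM final.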
KDM5B inh: KDM5B demethylase inhibition; Potency, µM (highest dose often 57.7 µM), most hits filed as inhibitors; actives 2.6% (n = 220,000); Q9UGL1; KDM5B demethylase, FDH-coupled NADH fluorescence (FDH is formaldehyde dehydrogenase); note: nearly all actives have a fitted effect of over 70% in size
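qHTS format, multiple compound concentrations. Buffer 50 mM HEPES pH 7.5/0.01% Tween-20; 200 nM KDM5BΔAP final; 10 min compound preincubation; substrate-mix levels 12.5 µM peptide, 25 µM α-KG, 0.25 mM NAD⁺; 30 min RT; ΔRFU.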
SNCA viab count: reduces viability of HEK-293 SNCA reporter cells. Potency, µM (series often up to 57.1 µM), most hits filed as cytotoxic. HEK-293-SNCA-luc viability, GF-AFC fluorescence, 24 h. AID 1671193. actives 0.12% (n = 150,000); note: nearly all actives have a fitted effect of over 30% in size
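HEK-293-SNCA-luc cells (1500/well) plated 24 h, then exposed 24 h to a dilution series; GF-AFC added 30 min at 37C, fluorescence 405/540 nm; normalised to medium-only and DMSO wells, Hill fit.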
SNCA expr inhib: inhibitors of alpha-synuclein (SNCA) gene expression | HEK-293 SNCA-luciferase knock-in, luminescence, 24 h | Potency, µM (highest dose often 57.2 µM), actives largely listed as inhibitors | actives 0.17% (n = 140,000); note: nearly all actives have a fitted effect of over 45% in size
Of the large screens only hits and unclear results are named; the others gave an inactive call. Unless noted, calls come from the whole dose curve; as a rule, active = well fitted curve in the direction sought with a large enough effect; inconclusive = small, poorly fitted or top-dose-only effect, or another doubt; inactive = no such curve, though single readings can be large; an effect the other way counts as inactive or inconclusive.

COc1cc(OC)cc(C(=O)NC2CCN(c3cc(-c4cccs4)[nH]n3)C2)c1 (stereo unspecified)	KDM5B inh 3.55µM, SNCA viab count inconclusive, SNCA expr inhib inconclusive
CN(C)CC(=O)N1C[C@@H]2C[C@H](C1)c1ccc(-c3ccccc3CN3CCOCC3)c(=O)n1C2	KDM5B inh 18µM
CCNC(=O)C1CC(F)(c2ccc(CN3CCCC3)c(F)c2)C1 (stereo unspecified)	none (no result: KDM5B inh, SNCA expr inhib)
NC(=O)Cn1ccc2cc(OCC3CCN(C(=O)CCc4ccccc4)CC3)cnc21	KDM5B inh 32µM
Cc1cc(C)n(CCc2nc3cc(NC(=O)COc4ccccc4)ccc3n2C)n1	none (no result: IP6K1 inh, SNCA viab count, SNCA expr inhib)
O=c1c2cc(-c3cccs3)nn2ccn1CC(O)c1ccc(F)cc1 (stereo unspecified)	KDM5B inh 16µM
COCCNC(=O)c1cc(C2CC2)nc2c1c(C1CCCN1)nn2C (stereo unspecified)	KDM5B inh 79.4µM
COc1ccc(NC(=O)c2ccc3c(c2)C2(CCCN(C)C2)CN3Cc2cccnc2)cc1 (stereo unspecified)	none
O=C(NCc1nnc2ccc(-c3ccccc3)nn12)c1ccc(Cl)s1	KDM5B inh 22.4µM
c1csc(CN2Cc3[nH]cnc3C[C@H]2c2nc(-c3ccc4ccccc4c3)no2)c1	KDM5B inh 28.2µM, SNCA expr inhib inconclusive
Cc1cc(C)n2nc(C(=O)N3CCN4C(=O)CN(C)C(=O)C4C3)cc2n1 (stereo unspecified)	KDM5B inh 28µM
O=C(NCCc1nc(-c2cccnc2)n[nH]1)C1CNCCO1 (stereo unspecified)	none
CCOc1cc(C=O)ccc1OC(=O)c1cccc2ccccc12	none (no result: IP6K1 inh, SNCA viab count, SNCA expr inhib)
COc1ccccc1NC(=O)C1CCN(S(=O)(=O)c2ccc(OC)c3ncccc23)CC1	none (no result: IP6K1 inh, SNCA viab count, SNCA expr inhib)
O=C1c2cc(N3CCOCC3)nc(-c3cccc(F)c3)c2CN1Cc1ccccc1	KDM5B inh 32µM
N#Cc1ccnc(N2CCN(C(=O)Nc3ccc(F)cc3)CC2)c1	none (no result: IP6K1 inh, SNCA viab count, SNCA expr inhib)
O=C(c1ccc2nc(-c3ccc(F)cc3)cn2c1)N1C[C@@H]2CCCN[C@@H]2C1	KDM5B inh 28µM
CC(C)c1noc(-c2cccn3c(CNC(=O)c4cccc(Cl)c4)nnc23)n1	KDM5B inh 22µM
O=C(CCNc1c(-c2cccc(F)c2)nc2cnccn12)NCC1CCCO1 (stereo unspecified)	KDM5B inh 28.2µM, SNCA viab count inconclusive
Cc1ccc(CC(=O)NCc2nnc3cc(-c4nc(C(C)C)no4)ccn23)cc1	KDM5B inh 25µM
O=C(Nc1ccccc1)c1ccc2c(c1)n(Cc1cccc(F)c1)c(=O)c1ccnn12	KDM5B inh inconclusive
Cc1n[nH]c(C)c1C(N)C(=O)N1CCN(c2ccc3nccn3n2)CC1 (stereo unspecified)	KDM5B inh 28µM
COc1cc(C(=O)NC2CCN(C)CC2)ccc1Nc1ncc2c(n1)N(C1CCCC1)CCC(=O)N2C(C)C	none (no result: IP6K1 inh, KDM5B inh)
COCc1ccc(C(=O)N[C@@H]2COCC[C@@H]2OCc2c(C)noc2C)o1	none
CC(C)Cn1c(=O)c(C(=O)N2CCCC(C)C2)nc2cccnc21 (stereo unspecified)	none (no result: KDM5B inh)
COc1ccc(NC(=O)N2CCC(OCCOc3cccnc3)CC2)cc1	none
CC(C)c1noc(-c2cccn3c(CNC(=O)Cc4cccc(F)c4)nnc23)n1	KDM5B inh inconclusive
COCCNc1ncc(-c2ccsc2)c2c1OCC2	KDM5B inh 35.5µM
CCCCCOc1cc(OCCCCC)c2c(-c3ccccc3)cc(=O)oc2c1	none (no result: IP6K1 inh, SNCA viab count, SNCA expr inhib)
Cc1nccn1-c1ccc(NC(=O)C2CCCN(c3ncccc3C#N)C2)cc1 (stereo unspecified)	KDM5B inh 28.2µM
CCN1CCN(CCCNC(=O)c2cn3ccnc(-c4ccc(C)cc4)c3n2)CC1	KDM5B inh inconclusive
CCOc1ccccc1CN1CCC2(CCN([S+](=O)([O-])c3ccc(C)cc3)CC2)Oc2ccccc21	KDM5B inh inconclusive, SNCA viab count inconclusive
CNc1ccc(OC2CCN(C(=O)COC)CC2)nc1	KDM5B inh 28.2µM
COc1cc(NC(=O)c2cc3c(N4CCSCC4)nc(C)cn3n2)c(OC)cc1Cl	KDM5B inh inconclusive
CCc1ccc(N2CC(c3noc(-c4ccccn4)n3)CC2=O)cc1 (stereo unspecified)	none
Cc1ccc(-c2ccc3nnc(CNC(=O)c4ccccc4F)n3n2)cc1C	KDM5B inh 28µM
O=C(/C=C/C(=O)OCCCc1ccccc1)OCCCc1ccccc1	none (no result: IP6K1 inh, SNCA viab count, SNCA expr inhib)
